From publication PMC4552634, “A New Set of Chemical Starting Points with Plasmodium falciparum Transmission-Blocking Potential for Antimalarial Drug Discovery” (PLoS ONE, 2015)
Like-named read-outs stand apart in the source and are kept apart here. Hit rate of the full screen: of about 13,000 compounds, about 3,200 (25%) showed an effect of 50% or more. This is one part of the list.

Test system: P. falciparum stage V gametocytes
Parameters: BacTiter-Glo ATP luminescence viability of purified stage V gametocytes in 384-well plates, per cent inhibition versus DMSO
Details: 48 h, 5 µM, inhibitor

Compound | % Inhibition [%] | % Inhibition (% Inhibition) [%]
CCN(CC)c1ccc(C(c2ccc(N(CC)CC)cc2)c2ccc([N+](=O)[O-])cc2)cc1 [TCMDC-131286] | -67.18 | –
O=C(Nc1ccc(Cn2ncc(N3CCCNCC3)c(Cl)c2=O)cc1)Nc1ccc(-c2ccccc2)cc1 [TCMDC-141928] | – | -32.1
O=C(Nc1ccc(N2CCN(Cc3c[nH]c4cc(F)ccc34)CC2)cc1)c1ccccc1-c1ccc(C(F)(F)F)cc1 [TCMDC-138521] | 1.427 | –
COc1ccc2nc(N)nc(C)c2c1 [TCMDC-123907] | 15.32 | –
O=C(NCCN1CCCCC1)c1ccc(CNC(=O)c2ccc(O)c(-c3ccc(Cl)c(Cl)c3)c2)cc1 [TCMDC-140860] | -11.08 | –
Nc1c2ccccc2nc2cc(Cl)ccc12 [TCMDC-141999] | 16.16 | –
CCN(CC)CCN(Cc1ccc(-c2ccc(C(F)(F)F)cc2)cc1)C(=O)Cn1c(CCc2ccc(F)c(F)c2)nc(=O)c2ccccc21 [TCMDC-140948] | 78.31 | –
CC(=O)Nc1ccc(CN(Cc2ccc(F)cc2)Cc2ccc3c(c2)OCO3)cc1 [TCMDC-140255] | 12.12 | –
CN1CCN(CCCN(Cc2ccc(-c3ccc(CNCc4ccc5c(c4)OCO5)cc3)cc2)C(=O)Nc2ccccc2)CC1 [TCMDC-140607] | 58.83 | –
CCOC(=O)c1cn(CC)c2cc(F)c(OC3CC4CCC3(C)C4(C)C)cc2c1=O (centres unmarked) [TCMDC-124161] | -18.01 | –
O=C(C=C1c2ccccc2-c2ccccc21)NC1CCC(CN2CCC(c3c[nH]c4ccccc34)CC2)CC1 (centres unmarked) [TCMDC-139906] | – | -40.53
Cc1ccc(F)cc1-c1cc(N2CCCN(C(=O)c3ccc(Br)o3)CC2)ncn1 [TCMDC-125089] | 67.99 | –
CN1CCCC1CCNCc1cccc(-c2cnc(N(C)C3CCCCC3)nc2)c1 (stereo not drawn) [TCMDC-133141] | 75.89 | –
NC(N)=Nc1ccc(OCCCCCOc2ccc(N=C(N)N)cc2Br)c(Br)c1 [TCMDC-137543] | 77.55 | –
CN1CCC(N2CCN(C(=O)c3cccc(-c4cccc(-c5nc6ccccc6[nH]5)c4)c3)CC2)CC1 [TCMDC-132312] | 7.191 | –
CN(C)c1ccc(CN2CCCC(CNC(=O)c3ccc(-c4cccc(C(F)(F)F)c4)s3)C2)cc1 (stereo not drawn) [TCMDC-134324] | 98.4 | –
CCCCOc1ccc(-c2nc3ccccc3[nH]2)cc1 [TCMDC-123930] | 57.83 | –
CCC(C)CN1CCN(c2ccc(NC(=O)c3cccs3)cc2)CC1C (stereo not drawn) [TCMDC-134997] | 0.3581 | –
CC(=O)C1=NN(c2ccc(C)cc2)C(c2cccs2)N1c1ccccc1 (centres unmarked) [TCMDC-125627] | -78.13 | –
CS(=O)(=O)Nc1cccc(-c2cnc3[nH]cc(-c4ccc(C(=O)O)cc4)c3c2)c1 [TCMDC-136215] | -36.34 | –
COc1cc(Cc2cnc(N)nc2N)cc(OC(C)C)c1OC [TCMDC-137645] | -10.21 | –
CC(=O)Nc1cccc(C(=O)Nc2ccc(-c3cccc(-c4nc5ccc(F)cc5[nH]4)c3)cc2)c1 [TCMDC-132135] | -4.902 | –

Compound | % Inhibition [%] | % Inhibition (% Inhibition) [%]
O=C(C=Cc1ccc(Cl)c(Cl)c1)NCCCCCN1CCCC(CCCNC(=O)c2sc3ccccc3c2Cl)C1 (centres unmarked) [TCMDC-139579] | 100.9 | –
O=C(Nc1cccc(-c2ccc(CN3CCC(O)CC3)cc2)c1)c1cccc(Cl)c1 [TCMDC-132645] | -15.01 | –
CCCc1cc(N2CCC(N3CCCC3)CC2)nc(Nc2ccc(OC)cc2)n1 [TCMDC-132387] | 2.102 | –
CC1=C(C(=O)NC2CCC(CN3CCC(c4c[nH]c5ccccc45)CC3)CC2)Cc2ccccc21 (centres unmarked) [TCMDC-139755] | – | 71.55
Cc1ccnc2nc(C(=O)Nc3cc(Cl)ccc3N3CCOCC3)nn12 [TCMDC-124435] | 7.323 | –
Cc1cccc2nc(-c3ccc(-c4ccc(NC(=O)C(C)CN5CCN(C)CC5)cc4)s3)[nH]c12 (centres unmarked) [TCMDC-137154] | -22.77 | –
O=C1C2C(c3ccc(Cl)c(Cl)c3)N3CC(OCc4ccccc4)CC3(C(=O)O)C2C(=O)N1c1ccc(Br)cc1 (centres unmarked) [TCMDC-139263] | 16.51 | –
O=[N+]([O-])c1ccc(-c2ccc(C=NNc3nc(Nc4ccccc4)nc(Nc4ccccc4)n3)o2)cc1 [TCMDC-124230] | -25.78 | –
Cc1cccc2nc(-c3cccc(-c4cccc(CNCc5cccc(N)c5)c4)c3)[nH]c12.O=C(O)C(F)(F)F [TCMDC-132928] | 56.62 | –
CC(Cc1ccc(NC(=O)c2ccc(CNCCCCc3ccccc3)cc2)cc1)NCCc1cccc(Cl)c1 (centres unmarked) [TCMDC-139866] | 129.2 | –
Cc1ccccc1C1CCN(C2CCC(NC(=O)/C=C/c3cccc(F)c3F)CC2)CC1 (stereo not drawn) [TCMDC-133525] | -91.19 | –
NC(N)=NN=Cc1c2ccc(Cl)cc2c(Cl)c2ccc(Cl)cc12 [TCMDC-137884] | 111.2 | –
O=C(/C=C/c1ccc(Cl)c(Cl)c1)NCCCCCN1CCC(NC(=O)Nc2cccc(F)c2)CC1 [TCMDC-135704] | -72.87 | –
Cc1nc(N=C(N)N)nc2cc3c(cc12)CCC3 [TCMDC-141187] | 84.12 | –
CCCCCCn1c(Sc2ccc(C#N)c([N+](=O)[O-])c2)nnc1-c1ccc(OC)cc1 [TCMDC-135604] | 12.04 | –
CCc1ccc(NC(=O)c2cccc(CN3CCCN(CC4CCCCC4)CC3)c2)cc1 [TCMDC-135988] | -39.09 | –
CCN(CC)CCN1C(=O)c2oc3ccc(F)cc3c(=O)c2C1c1cccc(Cl)c1 (centres unmarked) [TCMDC-124911] | 13.72 | –
COc1ccc(C2=CCN(c3ccc(Cl)c(Cl)c3)C2=O)cc1OCCN1CCCCC1 [TCMDC-138795] | 24.05 | –
CC1CCCC(Nc2noc(-c3sccc3Br)n2)C1 (centres unmarked) [TCMDC-134184] | -4.566 | –
O=C(Nc1cccc(CN2CCCN(Cc3cccc(O)c3)CC2)c1)c1cc2ccccc2s1 [TCMDC-141875] | -26.68 | –
Fc1cccc(Nc2nc(NCCc3ccc(Cl)cc3)nc(Nc3cccc(F)c3)n2)c1 [TCMDC-135141] | 40.3 | –
CC1=C(C(=O)NC2CCC(CN3CCC(c4c[nH]c5ccccc45)CC3)CC2)Cc2ccccc21 (centres unmarked) [TCMDC-139765] | – | -59.52

Compound | % Inhibition [%] | % Inhibition (% Inhibition) [%]
COc1ccccc1-n1ccnc1SCC(=O)Nc1cc(C(F)(F)F)ccc1Cl [TCMDC-123823] | -21.34 | –
NC(=O)c1cccc(-n2ccc3cc(CNC4Cc5ccccc5C4)ccc32)c1 [TCMDC-133416] | 99.63 | –
Cc1cc(C)c2[nH]cc(C(=O)O)c(=O)c2c1 [TCMDC-123953] | 3.462 | –
Cc1cc(N(C)C)nc(Nc2ccc(NC(=O)c3ccccc3Cl)cc2)n1 [TCMDC-124722] | -1.9 | –
Cc1[nH]c(C)c(-c2ccc(Br)cc2)c(=O)c1Cl [TCMDC-135043] | 62.53 | –
NC1=NC(c2ccccc2)(c2ccccc2)C(=O)N1Cc1ccc(-c2ccncc2)cc1 [TCMDC-136894] | 25.37 | –
CC[C@H]1CN2CC[C@H]1C[C@@H]2[C@H](O)c1ccnc2ccc(O)cc12 [TCMDC-132025] | 31.63 | –
O=C(C=C1c2ccccc2-c2ccccc21)NC1CCC(CN2CCC(c3c[nH]c4ccccc34)CC2)CC1 (centres unmarked) [TCMDC-139918] | – | -14.57
CN1CC=C(c2csc3ccc(NC(=O)Nc4ccc(-c5ccncc5)c5ccccc45)cc23)CC1 [TCMDC-139225] | 89.24 | –
O=C(Nc1ccc(-c2cccc(-c3nc4ccc(F)cc4[nH]3)c2)cc1)c1ccncc1 [TCMDC-136957] | -5.175 | –
Cc1cc(C(=O)Nc2ccc3c(c2)CCN3C2CCN(Cc3ccc(F)cc3Cl)C2)no1 (stereo not drawn) [TCMDC-135081] | 2.936 | –
COc1ccc(Nc2ncc3c(-c4cccc(NC(=O)Cc5cccc(O)c5)c4)c[nH]c3n2)cc1OC [TCMDC-135247] | -20.67 | –
O=C(Nc1cccc(-c2nn3ccccc3c2-c2ccnc(Nc3ccc(C(=O)N4CCOCC4)cc3)n2)c1)c1c(F)cccc1F [TCMDC-135910] | -23.59 | –
CCC(C)CN1CCN(c2cc(NC(=O)c3cccs3)ccn2)C(C)C1 (centres unmarked) [TCMDC-134995] | 14.25 | –
Cc1ccc(N2CCN(C(=O)c3cccc(-c4cncc5nc(-c6ccco6)n(C)c45)c3)CC2)nc1 [TCMDC-134992] | -10.32 | –
Cc1cccc(N2CCN(C3CCC(NC(=O)c4cc5ccccc5[nH]4)CC3)CC2)c1C (centres unmarked) [TCMDC-132891] | -4.538 | –
CCc1ccc(C2CCN(CCCCNC(=O)c3ccc(-c4ccc(C(F)(F)F)cc4)cc3)CC2)c(OCCO)c1 [TCMDC-138761] | 105.9 | –
FC(F)(F)c1ccc2nc(-c3ccc(-c4ccc(CNCCN5CCNCC5)cc4)cc3)[nH]c2c1 [TCMDC-132865] | 81.47 | –
CN1CCN(CCCN(Cc2cccc(-c3ccc(CNCCc4ccccc4)cc3)c2)C(=O)Nc2ccccc2)CC1 [TCMDC-140595] | 97.36 | –
Cc1cccc2[nH]c(-c3cccc(-c4cccc(NC(=O)CC5NC(=O)c6ccccc65)c4)c3)nc12 (centres unmarked) [TCMDC-137093] | 12.03 | –
O=C(Nc1ccccc1O)C1CCN(c2ncnc3cc(-c4ccc(F)cc4)sc23)CC1 [TCMDC-124822] | -65.25 | –
